Measured values from PubChem BioAssay.
“And” between values parts separate entries of the source, which are not always exact repeats. Equal entries are not always repeated. The source made the active and inactive calls.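 How the source made its calls, unless noted: active means compounds whose cell count with miR-34 switched on is under 0.7 times the count with it off; inactive means the rest.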

Columns and labels:
[1] = EMT-state selective cytotoxicity in co-culture – imaging, PC-3E GFP, TEM4-18 mCherry, primary screen (AID 1345086;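 active means compounds killing one labelled cell type while sparing the other, by normalised counts and ratio limits, not self-fluorescent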;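 on all read-outs here: cells exposed to compound for 72 h before imaging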;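 on red/green cell ratio (normalised): normalised mesenchymal count divided by normalised epithelial count so high means epithelial killing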); details: PC-3E GFP / TEM4-18 mCherry co-culture, imaging cell counts, at 1 µM; for red/green cell ratio (normalised): actives lie on both sides, counts scaled to control wells, 1 = unselective
[2] = viability loss with induced miR-34 in A549 – imaging, A549 dox-inducible miR-34, nuclei and caspase counts, primary screen (AID 1347080); details: A549 miR-34 inducible, Hoechst nuclei count, 48 h
[3] = MELAS cybrid and Rieske KO viability enhancers – cell-based, MELAS cybrids, Rieske KO mouse fibroblasts, CellTiter-Glo, primary screen (AID 1508586;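 active means mean z-score across replicates of 1.96 or higher in either the MELAS or the Rieske mutant cell line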;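 further: z relative to plate mean and SD of compound and empty wells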); details: low glucose
[4] = chitosan synthesis blockers in C. neoformans – flow cytometry, Cibacron Brilliant Red staining (AID 1347148; call rule not given here;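 further: compound exposure lasted three days at 37 degrees C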); details: Cryptococcus neoformans chitosan, stronger effect = lower value; at 10 µM unless noted
[5] = blockers of cellular phospholipid synthesis – cell-based, LOPAC library, screen 4, primary screen (AID 1347384; call rule not given here); details: animal cells, phospholipid biosynthesis inhibition screen; at 10 µM
[6] = measured here: epithelial PC-3E GFP cell survival
[7] = measured here: mesenchymal TEM4-18 mCherry cell survival
[8] = stronger effect = lower value, cell number ratio, induced over uninduced
[9] = measured here: relative caspase fold change +Dox/-Dox
[10] = measured here: total cells with miR-34 induction, stronger effect = lower value
[11] = measured here: total cells without miR-34 induction
[12] = MELAS cybrid survival, CellTiter-Glo 48 h, stronger effect = higher value
[13] = Rieske KO mouse fibroblast survival, CellTiter-Glo 72 h

| Compound | red/green cell ratio (normalised) [1] | normalised cell number [1, 6] | normalised cell number [1, 7] | fold change [2, 8] | fold change [2, 9] | cell count [2, 10] | cell count [2, 11] | z-score [3, 12] | z-score [3, 13] | fold fluorescence [4] | outcome [5] |
| --- | --- | --- | --- | --- | --- | --- | --- | --- | --- | --- | --- |
| CCCCC1(COC(=O)CCC(=O)O)C(=O)N(c2ccccc2)N(c2ccccc2)C1=O | 0.91 (inactive) | 0.96 | 0.87 | 0.884 (inactive) | 1.12 | 8700 | 9850 | 0.542 (inactive) | 0.234 |  |  |
| Cc1c(Cl)cccc1Nc1ccccc1C(=O)O | 0.86 (inactive) | 1.08 | 0.93 | 0.957 (inactive) and 1.02 (inactive) and 0.935 (inactive) | 1 and 0.422 and 1.23 | 9330 and 8170 and 9290 | 9750 and 8010 and 9940 | -0.324 (inactive) and 0.232 (inactive) and 0.0953 (inactive) | -0.0198 and -0.0599 and -0.617 |  |  |
| Cc1ccc(C(=O)C(C)CN2CCCCC2)cc1 (stereo not given) | 1 (inactive) | 1 | 1 | 0.986 (inactive) | 0.455 | 8610 | 8730 | -0.166 (inactive) | -0.145 |  |  |
| NCCCC[C@H](N[C@@H](CCc1ccccc1)C(=O)O)C(=O)N1CCC[C@H]1C(=O)O | 1.65 (inactive) | 0.22 | 0.36 | 0.921 (inactive) and 0.874 (inactive) and 0.913 (inactive) | 0.957 and 2.44 and 1.18 | 8900 and 11300 and 9570 | 9670 and 13000 and 10500 | 0.256 (inactive) and -0.39 (inactive) | -0.142 and -0.658 |  |  |
| Nc1ncnc2nc[nH]c12 | 1.1 (inactive) | 1.11 | 1.22 | 0.911 (inactive) and 0.881 (inactive) | 0.822 and 4.73 | 8220 and 12600 | 9020 and 14300 | -0.543 (inactive) | -0.641 |  |  |
| Cc1ccc2c(Cl)cc(Cl)c(O)c2n1 | 0.8 (inactive) | 1.22 | 0.98 | 0.915 (inactive) and 0.981 (inactive) | 0.745 and 0.409 | 9230 and 3330 | 10100 and 3390 | -0.257 (inactive) | -0.123 |  |  |
| N=C(N)N | 1.05 (inactive) | 0.94 | 0.99 | 0.954 (inactive) and 0.99 (inactive) | 0.786 and 0.574 | 8580 and 8630 | 9000 and 8720 | -0.279 (inactive) | -0.172 |  |  |
| COC(=O)N/N=C/c1c[n+]([O-])c2ccccc2[n+]1[O-] | 0.65 (inactive) | 1.24 | 0.81 | 0.833 (inactive) and 0.91 (inactive) | 6.83 and 1.15 | 10200 and 7650 | 12300 and 8400 | 0.937 (inactive) and 0.871 (inactive) | 0.153 and -0.0791 |  |  |
| COc1c2occc2c(OC)c2c(=O)cc(C)oc12 | 0.89 (inactive) | 1.07 | 0.95 | 0.924 (inactive) | 1.18 | 8440 | 9130 | -0.15 (inactive) | -0.129 |  |  |
| O=C1c2ccccc2C(=O)C1c1ccccc1 | 1.05 (inactive) | 1.09 | 1.15 | 0.851 (inactive) and 1.01 (inactive) and 0.873 (inactive) | 1.04 and 0.811 and 1.49 | 8760 and 1750 and 10200 | 10300 and 1740 and 11700 | -0.152 (inactive) and 0.54 (inactive) | -0.0639 and -0.0998 |  |  |
| O=C(O)c1ccccc1Nc1cccc(C(F)(F)F)c1 | 0.85 (inactive) | 1.18 | 1 |  |  |  |  | -0.231 (inactive) and 0.292 (inactive) and -0.218 (inactive) | -0.153 and 0.0506 and 0.216 | 5.28 [at 177.8 µM] (inactive) |  |
| CC(N)C(=O)OC(C)(C)Cc1ccc(Cl)cc1 (stereo not given) | 1.21 (inactive) | 0.96 | 1.16 |  |  |  |  |  |  |  | inactive |
| NC(=NCCCCCCN=C(N)/N=C(\N)Nc1ccc(Cl)cc1)/N=C(\N)Nc1ccc(Cl)cc1 | 1.05 (inactive) | 0.89 | 0.93 | 0.918 (inactive) and 0.785 (inactive) | 1.13 and 3.13 | 1670 and 3350 | 1820 and 4270 | -4.55 (inactive) | -0.0121 |  |  |
| Nc1ccc(C(=O)O)c(O)c1 | 0.88 (inactive) | 1.36 | 1.19 |  |  |  | 10200 and 11500 and 13800 | -0.177 (inactive) and -0.201 (inactive) and 0.567 (inactive) | -0.173 and -0.712 and -0.26 |  |  |
| CCCCc1nc(Cl)c(CO)n1Cc1ccc(-c2ccccc2-c2nn[nH]n2)cc1 | 1.09 (inactive) | 1.34 | 1.46 | 0.884 (inactive) and 0.804 (inactive) | 0.724 and 6.97 | 7690 and 9920 | 8690 and 12300 | -0.213 (inactive) and 0.409 (inactive) | -0.0146 and 0.701 |  |  |
| CC(Cc1cccc(C(F)(F)F)c1)NCCOC(=O)c1ccccc1 (stereo not given) | 0.76 (inactive) | 1.26 | 0.95 | 0.816 (inactive) | 1.56 | 8560 | 10500 | 0.63 (inactive) | 0.0603 |  |  |
| Cc1c(Nc2ncccc2C(=O)O)cccc1C(F)(F)F | 1.03 (inactive) and 0.93 (inactive) | 1.09 and 1.11 | 1.12 and 1.03 | 0.839 (inactive) and 0.931 (inactive) and 0.832 (inactive) | 1.09 and 0.676 and 4.07 | 7890 and 7810 and 10300 | 9410 and 8390 and 12400 | -0.0893 (inactive) and -0.97 (inactive) | 0.0703 and 0.938 |  |  |
| Cc1c(N(C)C)c(=O)n(-c2ccccc2)n1C | 0.85 (inactive) | 1.18 | 1 | 0.875 (inactive) and 0.837 (inactive) | 1.16 and 0.645 and 2.71 | 7950 and 7780 and 11100 | 9080 and 9290 and 12700 | -0.0296 (inactive) and -0.452 (inactive) | -0.137 and 0.114 |  |  |
| Nc1ccc(S(=O)(=O)Nc2cnc3ccccc3n2)cc1 | 1.03 (inactive) | 1.09 | 1.11 | 0.892 (inactive) and 0.874 (inactive) | 0.858 and 3.15 | 8790 and 11400 | 9850 and 13000 | 0.496 (inactive) | 0.547 |  |  |
